# PubChem BioAssay AID1745850 (National Center for Advancing Translational Sciences (NCATS), 2022)
# The campaign covered roughly 2,100 compounds. About 260 (12%) were called active. Not shown: some 58% with an inconclusive outcome. The call rests on the fitted dose curve; in most records, active means well fitted cell-killing curve with a large enough effect; inconclusive means small, poorly fitted or top-dose-only effect, or effect the other way; inactive means flat fitted curve, though single readings scatter. The list shows a part of the results.
# Assay: Viability Counterscreen for Confirmatory qHTS for Inhibitors of ATXN expression; further: nearly all actives have a fitted effect of over 50% in size
# Details: HEK-293 ATXN2-luc cells viability, CellTiter-Fluor, 24 h; activity change, negative = cytotoxicity: at the top concentration
# Procedure, shortened: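 Cells with an ATXN2-luciferase reporter were dosed in a dilution series for 24 h at 37 degrees C. Viability was read first with Gly-Phe-AFC at 25 uM final (fluorescence, ex 405/em 540), then SteadyGlo luminescence. Medium-only wells defined 100% inhibition.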
# Potency means the concentration at half of the fitted maximal effect.
SMILES,"activity change, negative = cytotoxicity",Potency
O=C1C=CCC(/C=C/c2ccccc2)O1 (stereo unspecified),–,20 µM (active)
CC(C)Cn1c(/C=N/Nc2nc3ccccc3[nH]2)nc2ccccc21,–,11.2 µM (active)
O=C(Nc1nc(NC(=O)c2ccco2)n(-c2ccccc2)n1)c1ccccc1,–,22.4 µM (active)
CC(C)C(CCNCc1ccccn1)c1ccc(Cl)cc1 (stereo unspecified),-16.9% [at 57.5 µM] (inactive),–
COc1cccc(/C=N/Nc2nc3ccccc3n3cnnc23)c1O,-9.86% (inactive),–
CCOc1cc(/C=C2\SC(=N)N(c3nccs3)C2=O)ccc1OCCN1CCOCC1,–,25.1 µM (active)
O=C(O)COc1ccc2oc3ccccc3c2c1,7.02% (inactive),–
CCN(CC)S(=O)(=O)c1ccc(C)c(NC(=S)N2CCN(c3ccccn3)CC2)c1,-29.4% [at 57.5 µM] (inactive),–
NC(=O)c1cccc(Nc2nc(C(N)Cc3ccc(C(F)(F)F)cc3)cs2)n1 (stereo unspecified),-3.62% (inactive),–
COC(=O)C(Cc1ccc(O)cc1)NC(=O)C(C)Oc1ccccc1 (stereo unspecified),-13.2% [at 57.5 µM] (inactive),–
CCN(CC)CCn1nc2c3c(cccc3c1=O)-c1ccccc1-2,–,14.1 µM (active)
Cc1ccc(OCC(O)Cn2c(=N)n(CCN3CCCCC3)c3ccccc32)cc1 (stereo unspecified),–,22.4 µM (active)
CCOC(=O)N(C)c1c(CC)nc2c(OCc3ccccc3OC)cccn12,-4.2% [at 57.5 µM] (inactive),–
Cc1ccc(NC(=O)c2cnc(N3CCN(c4ccccn4)CC3)c3ccccc23)c(Br)c1,–,14.1 µM (active)
O=C(CN1C(=O)c2ccccc2S1(=O)=O)Nc1ncc(Cl)cc1Cl,0.426% (inactive),–
O=C(Nc1nc(-c2ccc(S(=O)(=O)N3CCOCC3)cc2)cs1)c1ccccc1,-26.6% (inactive),–
Cn1c(SCC(=O)N/N=C/c2ccc([N+](=O)[O-])s2)nnc1-c1ccc(Cl)cc1,–,11.2 µM (active)
CCOC(=O)C(NS(=O)(=O)c1ccc(C)cc1)(C(F)(F)F)P(=O)(OCC(C)C)OCC(C)C (stereo unspecified),-12.5% (inactive),–
O=C(N/N=C/c1cc(Br)ccc1O)c1ccncc1,-3.23% (inactive),–
OC(c1ccc(Cl)cc1)c1ncc(-c2cccc(C(F)(F)F)c2)[nH]1 (stereo unspecified),2.6% (inactive),–
OC1(c2ccc(Cl)cc2)CCN(Cc2c[nH]c3ccccc23)CC1,-15.6% (inactive),–
C[C@@H]1CC=C[C@@H]2[C@H]1C(=O)N(Cc1ccccc1)[C@H]2c1ccccc1Br,-29.3% [at 57.5 µM] (inactive),–
Cn1cc(SCC(=O)Nc2nc3ccccc3s2)c2ccccc21,-4.73% (inactive),–
Cc1ccc(-c2csc(N3CCN(c4cc5c(cc4Cl)nc(-c4ccncc4)n5CCOCCO)CC3)n2)cc1,-22.6% [at 57.5 µM] (inactive),–

SMILES,"activity change, negative = cytotoxicity",Potency
CN1CCC(N(C)C(=O)c2ccc(Cl)c(S(=O)(=O)N3CCc4ccccc43)c2)CC1,-25.1% [at 57.5 µM] (inactive),–
COc1ccc(Cc2nnc(N/N=C/c3ccccc3O)[nH]c2=O)cc1OC,–,4.47 µM (active)
COc1cccc(C(NC(C)=O)c2ccc3cccnc3c2O)c1 (stereo unspecified),–,8.91 µM (active)
CCOC(=O)c1c(-n2cccc2)sc2c1CCCC2=O,-20% [at 57.5 µM] (inactive),–
CCn1c2ccccc2c2cc(NC(=O)COC(=O)c3cc(S(=O)(=O)N4CCCCC4)ccc3Cl)ccc21,1.01% (inactive),–
Cc1cc(C)c(C(O)c2ncc(-c3cccc4ccccc34)[nH]2)c(C)c1 (stereo unspecified),-7.41% (inactive),–
O=c1ccc2ccccc2c2ccccc12,–,17.8 µM (active)
Cn1cccc1/C=N/N1CCN(Cc2ccccc2Cl)CC1,-17.9% [at 57.5 µM] (inactive),–
CC1=NN(c2nc3ccccc3[nH]2)C(=O)C1Cc1ccccc1 (stereo unspecified),–,8.91 µM (active)
O=C(Nc1ccc(Br)cc1)c1cccc(OC(=S)N2CCOCC2)c1,-8.47% (inactive),–
COc1ccc(OCc2cccc(C(=O)Nn3cc([N+](=O)[O-])cn3)c2)cc1,-7.7% (inactive),–
Cc1ccc(Cn2ncc3c(NN)ncnc32)cc1,-26.4% [at 57.5 µM] (inactive),–
Cc1cc(O)c(C(C)C)cc1N=Cc1ccc(N(C)C)cc1,-5.37% (inactive),–
COC(=O)[C@H]1C[C@H](OC(=O)NC2CC2)[C@@]2(O)CN(S(=O)(=O)c3ccc(C)cc3)CC2[C@H]1C(=O)OC (stereo partly specified),-1.83% (inactive),–
Cn1c(CO)cnc1S(=O)(=O)Cc1ccc([N+](=O)[O-])cc1,-12.7% [at 57.5 µM] (inactive),–
CCCCOc1ccccc1NC(=O)Cn1c(-c2nonc2N)nc2ccccc21,–,11.2 µM (active)
CNc1ccc(Br)cc(C(=O)/C=C/c2ccc3c(c2)OCO3)c1=O,-17.3% (inactive),–
CC(=O)Nc1ccc(CNc2nc(NC(C)C)nc3cc(-c4ccccc4)sc23)cc1,–,25.1 µM (active)
CCOCCn1ccc2c(OCC(=O)Nc3ccc(OC)c(OC)c3)cccc2c1=O,-12% (inactive),–
O=C1Nc2c(Br)cc(Br)c3cccc1c23,-20.9% [at 57.5 µM] (inactive),–
COc1cc(C(=O)OC(C)C(=O)N2CCc3ccccc3C2)ccc1OCC(=O)N1CCOCC1 (stereo unspecified),-8.5% (inactive),–
COc1ccc([C@@]2(C(C)C)ON(c3ccccc3C(F)(F)F)C2=O)cc1,-9.94% (inactive),–
O=[N+]([O-])c1ccc(O)c(/C=N\N=C2c3ccccc3-c3ccccc32)c1,–,12.6 µM (active)
CCCCOc1ccccc1NC(=O)c1scc2c1OCCO2,-17.1% (inactive),–

SMILES,"activity change, negative = cytotoxicity",Potency
Cc1onc(-c2ccccc2)c1C(=O)Nc1ccc(S(=O)(=O)NC(C)(C)C)cc1,-0.495% [at 57.5 µM] (inactive),–
NC(Cc1ccc(F)cc1)c1csc(Nc2cc(NCc3ccco3)ncn2)n1 (stereo unspecified),-10.8% (inactive),–
CCOC(=O)[C@H]1[C@H]2COc3ccc(OC)cc3[C@@H]2N2C(=O)c3cc(OC)c(OC)cc3NC(=O)[C@@]12C,-13% (inactive),–
Cn1nc(C(=O)N2CCN(c3ccc(Cl)cc3)CC2)c2c1-c1ccccc1S(=O)(=O)C2,-12.1% (inactive),–
CCc1ccc(-n2cc(-c3ccc(F)cc3)[n+]3c2SCCC3)cc1,-20.7% [at 57.5 µM] (inactive),–
O=C(CCN1CCN(c2ccccc2)CC1)N/N=C/c1ccccc1O,-13.3% (inactive),–
O=C(N/N=C/c1cc([N+](=O)[O-])ccc1O)c1ccc(COc2ccc3c(c2)CCC3)o1,–,11.2 µM (active)
CCCc1nc2c(c(=O)c3ccccc3n2C)c(=O)n1C1CCCCCC1,–,28.2 µM (active)
CCOC(=O)c1ccc(N=c2sc(C(=O)OC)cc(=O)n2-c2ccc(C(=O)OCC)cc2)cc1,-19.2% (inactive),–
COc1ccc(-c2csc(NC(=O)c3ccccc3NS(=O)(=O)c3ccc(F)c(F)c3)n2)cc1,–,5.62 µM (active)
CC(C)CC(NC(=O)c1ccc(Cl)cc1)C(=O)OCC(=O)c1ccc2c(c1)NC(=O)CO2 (stereo unspecified),–,28.2 µM (active)
Cc1cc(OCCCCCn2ccnc2)cc(C)c1Cl,-28.4% [at 57.5 µM] (inactive),–
CCOC(=O)c1c(NC(=O)COC(=O)c2ccccc2NC)sc(C(=O)N(C)C)c1C,-22.4% (inactive),–
O=C(c1ccco1)N(CCCN1CCOCC1)c1nc(-c2ccc(Cl)cc2)cs1,-12.7% (inactive),–
O=C(NC(Nc1nc2ccc([N+](=O)[O-])cc2s1)(C(F)(F)F)C(F)(F)F)c1ccccc1,–,2.24 µM (active)
Cn1c(N)c(C(=O)Nc2ccc(-c3ccccc3)cc2)sc1=S,-20.9% [at 57.5 µM] (inactive),–
Cc1cc(/C=N/n2cnnc2)c(C)n1-c1ccc(OCc2ccc(Cl)cc2Cl)cc1,–,28.2 µM (active)
CCN(CC)c1nc(-c2ccccn2)nc(-c2ccccc2)c1C#N,–,8.91 µM (active)
COc1cc2nc(CN(C)Cc3ccc(SC)cc3)[nH]c(=O)c2cc1OC,-14.4% [at 57.5 µM] (inactive),–
Cc1cc(C)c2nc(NNC(=O)c3cc(-c4cccs4)nc4ccccc34)sc2c1,-22.8% (inactive),–
COc1ccc(OC)c(NC(=O)CSc2nnnn2-c2ccc3c(c2)OCO3)c1,-28.3% [at 57.5 µM] (inactive),–
COc1ccc(C(=O)NC(=S)NNC(=O)c2cnccn2)cc1,-14.6% (inactive),–
Cc1cccc(OCCCC(=O)Nc2nc3ccccc3[nH]2)c1,-19.4% (inactive),–
Cc1cc([N+](=O)[O-])nn1Cc1ccc(C(=O)N/N=C/c2ccc(O)cc2O)cc1,–,10 µM (active)

SMILES,"activity change, negative = cytotoxicity",Potency
CCOC(=O)Nc1ccc(N2CCOCC2)c(S(=O)(=O)Nc2ccc(Cl)cc2)c1,-10.2% (inactive),–
CN1CCN(c2ccc(-c3cc(NC=O)c4ncc(-c5ccc(F)c(Cl)c5)n4c3)cc2)CC1,–,25.1 µM (active)
CC(=O)c1sc(NC(=O)c2cc(-c3ccccc3)nn2-c2ccccc2)nc1C,-12% (inactive),–
COc1cccc(CN2CCC2(C)C(=O)Nc2cccc3cccnc23)c1OC (stereo unspecified),-28.3% (inactive),–
Cc1cc(C)cc(OCC(=O)NNC(=S)NC(=O)C2CC2)c1,1.25% (inactive),–
CCOC(=O)C1CCN(c2ncnc3c2cnn3-c2ccc(Cl)cc2)CC1,-3.15% [at 57.5 µM] (inactive),–
Cc1c(C(=O)NCc2ccc(C(F)(F)F)cc2)sc(=O)n1Cc1cccc(F)c1,-16.1% [at 57.5 µM] (inactive),–
COc1ccc(C(NC(C)=O)c2cc(Cl)c3cccnc3c2O)cc1OC (stereo unspecified),–,10 µM (active)
Cc1cc(C(=O)N/N=C/c2cc(Br)ccc2OC(=O)c2ccccc2)n[nH]1,-18.4% (inactive),–
CC(=O)NC(c1ccc(C)cc1)c1cc(Cl)c2cccnc2c1O (stereo unspecified),–,11.2 µM (active)
CCc1nc2ccc(C(=O)N(C)Cc3ccccc3)cn2c1N(C)Cc1ccc(OC)cc1,-14.2% [at 57.5 µM] (inactive),–
FC(F)(F)c1nc(-c2cccs2)ncc1-c1nnnn1-c1ccc(Cl)cc1,–,35.5 µM (active)
O=C(/C=C\c1ccco1)Nc1nc(-c2ccc3ccccc3c2)cs1,-19.3% (inactive),–
O=C(NCCc1ccccc1)c1ccc2nccnc2c1,-11.9% (inactive),–
CCC(C)(C)c1ccc(OCCCC[n+]2ccccc2)c(C(C)(C)CC)c1,-22% (inactive),–
O=C1c2cccc3c([N+](=O)[O-])ccc(c23)C(=O)N1c1ccc(Cl)cn1,-7.3% [at 57.5 µM] (inactive),–
O=C(CCC(=O)Nc1ccc(Br)cc1)N/N=C/c1ccccc1O,-18.6% (inactive),–
Cc1cc(Br)ccc1NC(=O)c1cnc(N2CCN(c3ccccn3)CC2)c2ccccc12,-16.2% (inactive),–
Cc1ccc(NC(=O)c2ccc(-c3nn(C)c(=O)c4ccccc34)cc2)cc1,-27.2% [at 57.5 µM] (inactive),–
Cc1nc2ncnn2c(N2CCN(c3cccc(C(F)(F)F)c3)CC2)c1C,-26.9% (inactive),–
NC(Cc1ccccc1)c1csc(Nc2nccc(C(F)(F)F)n2)n1 (stereo unspecified),–,14.1 µM (active)
O=C(CCc1ccccc1)NNC(=O)c1cc(Cl)ccc1O,-11.5% (inactive),–
Cc1cc(C(=O)CN2C(=O)c3ccccc3S2(=O)=O)c(C)n1C(C)C,4.42% (inactive),–
N#Cc1cc2cc3c(cc2nc1SCC(=O)N1CCOCC1)OCCO3,-8.91% (inactive),–
